# According to PubChem BioAssay (NCI):
# Where “and” joins values, the source holds several entries; their conditions need not be identical. Equal values may be shown once. Compounds without any hit were thinned out: in the full panel of roughly 79,000, 15% have a hit. Some structures have more than one record in an assay (separate samples or runs), and their calls can disagree. Calls of active or inactive are those of the source. Rule as the data show it: active = growth inhibition above about 70%; inactive = the rest.
# Assay: NCI Yeast Anticancer Drug Screen. Data for the mlh1 rad18 strain (AID 175)
# Conditions: S. cerevisiae mlh1 rad18 strain growth inhibition, stronger effect = higher value
# Description: Growth inhibition of yeast strains with defined genetic alterations is measured as a screen for potential anti-cancer activity. Selected strains with alterations in DNA damage repair or cell cycle control were exposed to compounds and growth inhibition was measured relative to vehicle treated controls. The strain used in this assay is mlh1 rad18
# [1] = at 5.0 µM (retest, dose inferred, filed as 0.5)
# [2] = at 50.0 µM (retest, dose inferred, filed as 5.0)
Structure (SMILES),growth inhibition [1],growth inhibition [2],growth inhibition (at 50.0 µM)
O=C(c1ccc([N+](=O)[O-])cc1)C1N=NCC1c1ccccc1 (configuration not stated),-3% (inactive),35% (inactive),42% (inactive)
Cc1c2ccnc(C(=O)NCCN(C)C)c2cc2c3cc(O)ccc3n(C)c12,0% (inactive),-1% (inactive),46.4% (inactive)
Oc1ccc(SCc2ccc(NCc3ccccc3)cc2)cc1,19% (inactive),75% (active),79.8% (active)
CN(C)/C=C/c1nnc([N+](=O)[O-])s1,-115% (inactive),77% (active),89.8% (active)
NNC(=O)CCc1cc2ccccc2c2ccccc12,45% (inactive),98% (active),98.5% (active)
CNCCCNc1c2ccccc2nc2cccc([N+](=O)[O-])c12,88% (active),96% (active),85.3% (active)
COc1ccc(C(=O)C(CN(C)C)CN(C)C)cc1,57% (inactive) and 12% (inactive),92% (active) and 27% (inactive),8.1% (inactive) and 64.3% (inactive)
O=C(/C=C/c1cc(Cl)cc(Cl)c1O)c1cccc(O)c1,46% (inactive),97% (active),92.7% (active)
COc1cc(/C=C2\CCC/C(=C\c3ccc(O)c(OC)c3)C2=O)ccc1O,-3% (inactive),6% (inactive),-13.2% (inactive) and 11.4% (inactive)
O=C1/C(=C/c2ccccc2)CCCC1CN1CCCCC1 (configuration not stated),43% (inactive),75% (active),74.7% (active)
COc1ccc(C/C=N/Nc2ccc([N+](=O)[O-])cc2)cc1OC,7% (inactive),98% (active),97.8% (active)
CN(C)CCOC1(Cc2ccc(Cl)cc2Cl)CCC(C(C)(C)C)CC1 (configuration not stated),96% (active) and 68% (inactive),100% (active) and 99% (active),99.5% (active) and 99.4% (active)
CN(C)c1ccc2c(SCC(=O)OCC(=O)[C@@]3(O)CC[C@H]4[C@@H]5CCC6=CC(=O)C=C[C@]6(C)[C@H]5C(=O)C[C@@]43C)c3ccc(N(C)C)cc3nc2c1,50% (inactive),86% (active),84.5% (active)
NC(=O)C(=O)NNc1ccccc1,45% (inactive),89% (active),82.7% (active)
